Test results taken from the supplement of paper PMC11732987, “Enantioselective OTUD7B fragment discovery through chemoproteomics screening and high-throughput optimisation” (Communications Chemistry, 2025).

Compound: COc1cccc(CN(C)C(=O)CCl)c1
Assay: log2 ratio of Biotin-Ahx-Ub-VS probe labelling (compound/DMSO); higher = less target engagement, active = hit call of the paper (q ≤ 0.05, log2 ratio ≤ -1)
Details: compound concentration: 50uM; treatment time: 3 h
Protocol: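 Round 2 competitive ABPP in HEK293T lysate. Compounds were tested at 50 and 200 µM for 3 h, followed by Biotin-Ahx-Ub-VS enrichment and diaPASEF LC-MS/MS. Values are the average log2 ratio (compound/DMSO) from an unpaired t-test (n=3 treated, n=26 DMSO).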

Chain of UniProt Q93008 (Q93008 whole entry): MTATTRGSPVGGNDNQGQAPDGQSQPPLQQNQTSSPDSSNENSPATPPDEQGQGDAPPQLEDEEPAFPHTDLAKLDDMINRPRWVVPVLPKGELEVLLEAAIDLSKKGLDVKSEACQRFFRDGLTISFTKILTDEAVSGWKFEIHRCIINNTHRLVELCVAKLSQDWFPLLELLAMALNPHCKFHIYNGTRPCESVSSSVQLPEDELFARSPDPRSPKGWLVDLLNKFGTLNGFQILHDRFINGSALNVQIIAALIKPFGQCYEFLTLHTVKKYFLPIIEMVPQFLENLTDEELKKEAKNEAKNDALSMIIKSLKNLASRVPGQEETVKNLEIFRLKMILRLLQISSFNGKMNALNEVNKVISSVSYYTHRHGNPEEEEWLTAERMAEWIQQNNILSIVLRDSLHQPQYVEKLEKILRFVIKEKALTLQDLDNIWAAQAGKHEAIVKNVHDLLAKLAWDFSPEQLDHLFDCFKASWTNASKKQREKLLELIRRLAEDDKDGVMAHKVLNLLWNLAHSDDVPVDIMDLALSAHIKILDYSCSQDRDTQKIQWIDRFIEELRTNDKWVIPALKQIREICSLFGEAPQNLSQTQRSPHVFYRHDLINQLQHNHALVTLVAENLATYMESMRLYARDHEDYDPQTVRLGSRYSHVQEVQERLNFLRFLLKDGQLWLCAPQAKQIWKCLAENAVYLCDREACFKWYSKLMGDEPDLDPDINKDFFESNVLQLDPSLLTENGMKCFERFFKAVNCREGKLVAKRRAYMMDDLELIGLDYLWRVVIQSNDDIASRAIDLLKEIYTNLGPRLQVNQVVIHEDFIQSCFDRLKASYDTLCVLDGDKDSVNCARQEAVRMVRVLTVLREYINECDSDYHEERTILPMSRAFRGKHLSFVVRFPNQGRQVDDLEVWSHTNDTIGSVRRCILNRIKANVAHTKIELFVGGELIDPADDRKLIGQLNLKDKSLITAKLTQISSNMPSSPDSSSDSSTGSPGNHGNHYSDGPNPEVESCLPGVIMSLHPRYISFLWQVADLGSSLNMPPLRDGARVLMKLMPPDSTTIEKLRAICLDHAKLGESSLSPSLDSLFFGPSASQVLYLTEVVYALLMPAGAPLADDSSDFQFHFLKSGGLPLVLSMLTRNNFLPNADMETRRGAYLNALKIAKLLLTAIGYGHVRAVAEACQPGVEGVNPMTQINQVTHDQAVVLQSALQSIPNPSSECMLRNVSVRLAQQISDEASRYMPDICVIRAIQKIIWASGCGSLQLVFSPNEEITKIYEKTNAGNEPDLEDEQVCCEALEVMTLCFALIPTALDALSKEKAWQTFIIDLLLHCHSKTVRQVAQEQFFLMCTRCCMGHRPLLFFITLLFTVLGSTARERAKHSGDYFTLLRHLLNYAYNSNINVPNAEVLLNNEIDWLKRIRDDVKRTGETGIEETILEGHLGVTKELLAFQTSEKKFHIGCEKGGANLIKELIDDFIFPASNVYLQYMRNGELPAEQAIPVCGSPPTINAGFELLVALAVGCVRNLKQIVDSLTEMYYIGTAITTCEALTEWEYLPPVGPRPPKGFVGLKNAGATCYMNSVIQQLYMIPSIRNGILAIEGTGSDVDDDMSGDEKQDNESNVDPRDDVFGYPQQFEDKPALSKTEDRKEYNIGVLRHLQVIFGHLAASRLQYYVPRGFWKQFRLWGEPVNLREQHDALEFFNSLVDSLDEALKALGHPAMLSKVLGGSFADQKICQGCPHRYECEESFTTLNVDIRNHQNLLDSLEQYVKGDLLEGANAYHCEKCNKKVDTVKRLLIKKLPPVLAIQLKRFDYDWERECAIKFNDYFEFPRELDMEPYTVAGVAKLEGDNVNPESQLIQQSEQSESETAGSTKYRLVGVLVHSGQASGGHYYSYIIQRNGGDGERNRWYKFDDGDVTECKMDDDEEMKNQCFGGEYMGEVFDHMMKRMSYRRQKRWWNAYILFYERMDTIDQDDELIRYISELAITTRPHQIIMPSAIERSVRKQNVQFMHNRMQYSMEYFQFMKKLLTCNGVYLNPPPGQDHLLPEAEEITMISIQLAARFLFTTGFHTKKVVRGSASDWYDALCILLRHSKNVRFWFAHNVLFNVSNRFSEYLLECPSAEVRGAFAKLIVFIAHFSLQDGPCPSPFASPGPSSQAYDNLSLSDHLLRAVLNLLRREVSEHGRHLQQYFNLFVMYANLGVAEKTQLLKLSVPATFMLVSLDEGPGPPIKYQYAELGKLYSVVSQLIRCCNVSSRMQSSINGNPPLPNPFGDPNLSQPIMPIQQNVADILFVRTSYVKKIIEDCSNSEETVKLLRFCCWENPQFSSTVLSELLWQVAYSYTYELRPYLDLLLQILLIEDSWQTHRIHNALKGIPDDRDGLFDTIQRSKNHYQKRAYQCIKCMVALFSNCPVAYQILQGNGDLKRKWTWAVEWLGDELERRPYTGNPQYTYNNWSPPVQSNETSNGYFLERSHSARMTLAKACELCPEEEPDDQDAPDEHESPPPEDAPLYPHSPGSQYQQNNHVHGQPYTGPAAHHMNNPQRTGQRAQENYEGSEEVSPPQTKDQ
Chain of UniProt Q8N6M0 (Q8N6M0 whole entry): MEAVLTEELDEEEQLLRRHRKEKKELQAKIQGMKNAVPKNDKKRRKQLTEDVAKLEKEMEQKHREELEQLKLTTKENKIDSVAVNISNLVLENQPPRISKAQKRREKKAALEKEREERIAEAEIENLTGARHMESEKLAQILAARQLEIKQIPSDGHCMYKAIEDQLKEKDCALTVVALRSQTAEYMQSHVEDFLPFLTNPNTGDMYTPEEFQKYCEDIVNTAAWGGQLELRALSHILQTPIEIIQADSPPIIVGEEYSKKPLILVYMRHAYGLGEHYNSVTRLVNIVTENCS
Chain of UniProt Q5VVQ6 (Q5VVQ6 whole entry): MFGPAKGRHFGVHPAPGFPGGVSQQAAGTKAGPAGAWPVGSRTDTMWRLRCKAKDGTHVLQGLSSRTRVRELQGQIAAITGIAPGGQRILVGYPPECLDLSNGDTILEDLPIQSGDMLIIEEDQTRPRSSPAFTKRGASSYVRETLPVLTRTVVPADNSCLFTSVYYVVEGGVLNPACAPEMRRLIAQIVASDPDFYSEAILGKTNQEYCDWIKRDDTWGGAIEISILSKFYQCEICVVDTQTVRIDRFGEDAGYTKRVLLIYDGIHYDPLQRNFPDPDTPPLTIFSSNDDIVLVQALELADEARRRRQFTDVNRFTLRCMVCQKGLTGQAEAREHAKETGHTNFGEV
Chain of UniProt Q9Y4E8 (Q9Y4E8 whole entry): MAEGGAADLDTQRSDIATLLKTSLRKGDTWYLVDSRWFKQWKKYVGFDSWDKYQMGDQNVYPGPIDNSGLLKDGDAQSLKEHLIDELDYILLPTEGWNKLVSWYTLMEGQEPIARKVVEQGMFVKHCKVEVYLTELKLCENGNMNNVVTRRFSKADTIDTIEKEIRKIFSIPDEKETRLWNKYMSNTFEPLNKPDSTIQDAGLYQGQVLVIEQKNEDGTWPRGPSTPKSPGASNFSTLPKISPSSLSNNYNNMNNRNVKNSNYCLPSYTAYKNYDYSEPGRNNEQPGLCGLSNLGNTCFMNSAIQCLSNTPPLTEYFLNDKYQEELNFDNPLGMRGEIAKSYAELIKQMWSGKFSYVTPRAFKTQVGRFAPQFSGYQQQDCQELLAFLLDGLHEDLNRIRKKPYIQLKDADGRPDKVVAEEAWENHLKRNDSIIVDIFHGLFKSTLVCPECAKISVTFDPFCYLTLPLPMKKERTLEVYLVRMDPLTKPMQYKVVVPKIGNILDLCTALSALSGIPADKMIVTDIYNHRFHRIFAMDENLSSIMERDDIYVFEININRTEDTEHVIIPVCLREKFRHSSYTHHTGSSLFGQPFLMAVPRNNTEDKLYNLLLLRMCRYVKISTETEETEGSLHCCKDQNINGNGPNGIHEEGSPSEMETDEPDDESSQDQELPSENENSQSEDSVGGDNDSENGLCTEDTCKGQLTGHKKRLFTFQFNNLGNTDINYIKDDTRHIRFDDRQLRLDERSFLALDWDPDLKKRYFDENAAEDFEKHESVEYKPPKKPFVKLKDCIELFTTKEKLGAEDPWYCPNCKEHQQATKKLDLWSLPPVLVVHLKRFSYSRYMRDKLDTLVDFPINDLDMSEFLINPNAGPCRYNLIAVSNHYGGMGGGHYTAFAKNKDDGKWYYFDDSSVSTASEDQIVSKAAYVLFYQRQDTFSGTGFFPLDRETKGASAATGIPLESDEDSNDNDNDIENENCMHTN
Chain of UniProt P54252 (P54252 whole entry): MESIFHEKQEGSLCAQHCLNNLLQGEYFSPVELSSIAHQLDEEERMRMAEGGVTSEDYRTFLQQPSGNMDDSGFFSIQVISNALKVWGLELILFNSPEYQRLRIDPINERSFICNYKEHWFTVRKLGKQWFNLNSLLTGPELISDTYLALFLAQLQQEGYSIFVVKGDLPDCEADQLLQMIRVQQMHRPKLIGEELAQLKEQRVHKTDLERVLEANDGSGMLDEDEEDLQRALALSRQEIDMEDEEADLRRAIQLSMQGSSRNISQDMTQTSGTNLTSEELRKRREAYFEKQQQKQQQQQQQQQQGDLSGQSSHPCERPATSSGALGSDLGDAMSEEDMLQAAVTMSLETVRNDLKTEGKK
Chain of UniProt O15372 (O15372 whole entry): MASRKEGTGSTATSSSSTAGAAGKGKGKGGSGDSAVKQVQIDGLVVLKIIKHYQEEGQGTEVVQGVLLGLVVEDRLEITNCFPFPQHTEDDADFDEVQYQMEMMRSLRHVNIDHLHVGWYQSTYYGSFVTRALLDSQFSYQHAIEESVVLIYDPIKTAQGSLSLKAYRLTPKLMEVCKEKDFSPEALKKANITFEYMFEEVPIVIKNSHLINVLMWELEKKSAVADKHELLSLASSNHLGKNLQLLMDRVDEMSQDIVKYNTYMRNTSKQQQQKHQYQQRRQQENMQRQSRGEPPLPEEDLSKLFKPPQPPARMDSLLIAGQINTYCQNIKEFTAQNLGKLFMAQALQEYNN

log2 ratio of Biotin-Ahx-Ub-VS probe labelling, inactive:
ATXN3 (UniProt P54252) -0.217
USP28 (UniProt Q96RU2) -0.0726
UniProt Q8TE49 -0.097
OTUD6B (UniProt Q8N6M0) -0.149
EIF3H (UniProt O15372) -0.183
YOD1 (UniProt Q5VVQ6) 0.0405
USP15 (UniProt Q9Y4E8) -0.185
USP9X (UniProt Q93008) -0.0295

Same assay, conditions: compound concentration: 200uM; treatment time: 3 h

log2 ratio of Biotin-Ahx-Ub-VS probe labelling, inactive:
ATXN3 (UniProt P54252) -0.786
USP28 (UniProt Q96RU2) -0.646
UniProt Q8TE49 -0.652
OTUD6B (UniProt Q8N6M0) -0.283
EIF3H (UniProt O15372) 0.043
YOD1 (UniProt Q5VVQ6) -0.24
USP15 (UniProt Q9Y4E8) -0.33
USP9X (UniProt Q93008) -0.23
